Source: PubChem BioAssay (National Center for Advancing Translational Sciences (NCATS))
VDR inh: blocks the human vitamin D receptor; Potency, µM, hits mostly inhibitors; actives 0.93% (n = 400,000); AID 504847; VDR-SRC2-3 peptide fluorescence polarization, 2 h
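Measured by FP: displacement of SRC2-3 coactivator peptide from VDR by library compounds, following a two-hour ambient incubation.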
Rango release inh: prevents RanGTP from dissociating the Rango-importin beta complex; AID 540253; Potency, µM (highest dose often 46.1 µM); O95149+P62826; Biochemical FRET Rango-importin beta, RanGTP-induced dissociation; actives 0.071% (n = 340,000); calls by dose curve; also: nearly all actives have a fitted effect of over 45% in size
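Recombinant Rango FRET biosensor (EYFP–snurportin 1 IBB–cerulean CFP10) at 0.1 uM premixed with 0.25 uM importin beta in PBS, 1 mM DTT, 0.02% Tween-20, 0.1% BSA. Compound added 5 min; RanGTP-RCC1 (0.6 uM Ran, 2 mM GTP, 0.2 uM RCC1) then triggers release, read at 45 min.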
PI5P4K alpha inh: PI5P4K alpha (human) kinase inhibition; P48426; PI5P4Kalpha enzyme, ADP-Glo luminescence, 60 min; hits give low values; max response, %; actives 1.2% (n = 330,000); active = max response of -50% or lower; inconclusive = between -30% and -50%; inactive = -30% or higher; also: value at the top dose of about 77 µM
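Compounds were pin-transferred onto PI5P4Kalpha and substrate in HEPES pH 7.4 buffer with EGTA, CHAPS and 5% DMSO. ATP (5 microM final) started the reaction, which ran 60 minutes at room temperature before ADP-Glo detection.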
Rango complex inh: inhibitors of Rango-importin beta complex formation; Potency, µM (doses to about 92.2 µM); Q14974; actives 0.031% (n = 340,000); Rango CFP/YFP FRET sensor + importin beta, 45 min; calls by dose curve; also: nearly all actives have a fitted effect of over 15% in size
Target sequence (Q14974 whole entry, looked up): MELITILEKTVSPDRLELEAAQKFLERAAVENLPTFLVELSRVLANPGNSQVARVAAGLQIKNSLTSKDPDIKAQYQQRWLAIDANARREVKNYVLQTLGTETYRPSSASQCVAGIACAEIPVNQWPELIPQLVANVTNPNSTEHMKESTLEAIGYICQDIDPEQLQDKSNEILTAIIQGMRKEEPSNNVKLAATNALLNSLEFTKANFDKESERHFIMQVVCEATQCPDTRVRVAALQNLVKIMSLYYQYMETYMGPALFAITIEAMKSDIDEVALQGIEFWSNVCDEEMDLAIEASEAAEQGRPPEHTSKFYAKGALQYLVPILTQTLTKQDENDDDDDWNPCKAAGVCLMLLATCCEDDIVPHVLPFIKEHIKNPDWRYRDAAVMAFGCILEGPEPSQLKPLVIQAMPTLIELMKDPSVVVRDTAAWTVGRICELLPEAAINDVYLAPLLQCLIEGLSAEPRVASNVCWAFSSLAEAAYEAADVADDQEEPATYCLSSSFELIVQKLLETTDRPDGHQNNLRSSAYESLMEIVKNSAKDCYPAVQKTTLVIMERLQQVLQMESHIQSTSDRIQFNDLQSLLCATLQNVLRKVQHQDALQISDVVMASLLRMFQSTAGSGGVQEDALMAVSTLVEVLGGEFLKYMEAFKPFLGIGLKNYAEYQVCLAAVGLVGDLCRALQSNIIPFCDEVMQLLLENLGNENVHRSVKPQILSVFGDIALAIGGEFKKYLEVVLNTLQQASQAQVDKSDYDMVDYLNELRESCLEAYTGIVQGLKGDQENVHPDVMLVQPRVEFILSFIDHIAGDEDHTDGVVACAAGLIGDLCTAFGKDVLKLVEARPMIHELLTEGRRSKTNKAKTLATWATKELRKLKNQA
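FRET biosensor Rango (snurportin 1 IBB between N-terminal EYFP and C-terminal Cerulean), 50 nM in PBS/1 mM DTT/0.02% Tween-20/0.1% BSA, preincubated 5 min RT with compound; 0.125 microM importin beta added, 45 min RT, CFP/YFP FRET ratio read.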
PLK1 PBD inh: inhibitors of human PLK1 polo-box domain binding. P53350. Plk1 PBD binding of FITC phosphopeptide, fluorescence polarization. Potency, µM, usual class: inhibitors. actives 2.8% (n = 360,000). AID 720504; also: series mostly up to about 57 µM; nearly all actives have a fitted effect of over 65% in size
KAT2A inh: blocks human GCN5L2 histone acetyltransferase | Q92830 | GCN5L2 HAT assay, ThioGlo1 CoA-SH fluorescence | Potency, µM (top dose mostly 58.9 µM), hits mostly inhibitors | actives 0.21% (n = 390,000) | AID 504327
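Free CoA generated was detected with ThioGlo1 (50uM) fluorescence at Ex340nm/Em540nm, read immediately and after 20 min at room temperature. Enzyme, 20 nM in HEPES pH 7.5 buffer, saw compounds 15 min before adding 75uM H3(1-25) peptide and 70uM acetyl-CoA.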
A number is an active result; - = inactive; ? = inconclusive; . = no result shown. Hits are enriched below; roughly 3.6% of the tested compounds scored in any of these assays. Unless noted, calls follow the shape of the dose curve; as a rule, active = well fitted curve in the direction sought with a large enough effect; inconclusive = small, poorly fitted or top-dose-only effect, or another doubt; inactive = no such curve, though single readings can be large; an effect the other way counts as inactive or inconclusive.

SMILES	VDR inh	Rango release inh	PI5P4K alpha inh	Rango complex inh	PLK1 PBD inh	KAT2A inh
COc1ccc(CCNc2ncnc3onc(C)c23)c(OC)c1	-	.	.	.	.	-
Cc1cccc(C2=NN(c3ccccc3)[C@@H](C(=O)N3CCOC3=O)[C@@H]2c2ccc(F)cc2)c1	-	?	-	?	-	32µM
S=c1[nH]nc(-c2cccnc2)n1/N=C/C=C/c1ccco1	-	-	-	-	-	?
C=CCNS(=O)(=O)c1cccc(C(C)=O)c1	-	-	-	-	-	-
O=C(CN1CC[n+]2c(-c3cccs3)csc21)c1ccc(-c2ccccc2)cc1	?	-	-	-	-	-
O=S(=O)(Nc1cc(S(=O)(=O)N2CCOCC2)ccc1O)c1ccc2c(c1)OCCCO2	25µM	-	?	-	4.7µM	?
CCC(=S)/C=C1\Sc2ccccc2N1CCCS(=O)(=O)O	70.8µM	-	-	-	?	-
CCN1c2ccccc2N(C)C1(C)c1ccccc1 (stereo not drawn)	?	?	-	?	1.7µM	-
CN(Cc1ccco1)c1ccnc(-c2cccnc2)n1	44.7µM	.	.	.	.	-
N#Cc1nc(-c2ccc(OCc3ccccc3Cl)cc2)oc1N1CCC(C(N)=O)CC1	-	.	.	.	.	.
C[C@H](CCC(=O)O)C1CC[C@H]2C3CC[C@@H]4C[C@H](O)CC[C@]4(C)C3C[C@H](O)[C@]12C (stereo partly drawn)	-	.	.	.	.	-
COc1ccc(Cc2nnc(NC(=O)CSc3ccc(Cl)cc3)s2)cc1OC	.	.	.	.	.	-
Cc1ccc(NS(=O)(=O)c2ccc3[nH]c(=O)oc3c2)c(C)c1	?	-	-	-	29.9µM	-
Cc1ccc(C)c(NC(=O)CCn2cnnn2)c1	-	-	-	-	29.9µM	-
CCc1c(CN2CCN(c3cccc(C)c3C)CC2)csc1C	-	.	.	.	.	-
Cc1ccc(-n2c(C)nn(Cc3ccc([N+](=O)[O-])cc3)c2=O)cc1	-	-	-	-	-	-
CC(C)(C)C(=O)Nc1cccc(C(=O)c2cccc(NC(=O)C(C)(C)C)c2)c1	-	-	-	-	23.8µM	-
COc1cc(SC)ccc1C(=O)N1CCN(c2ccccc2OC)CC1	-	-	-	-	-	-
CCc1ccc(Nc2n[n+](C)c(-c3ccncc3)s2)cc1	79µM	-	?	-	?	?
O=C(O)c1ccccc1NC(c1ccccc1)c1ccc2cccnc2c1O (stereo not drawn)	35.5µM	-	-57.0	-	0.597µM	.
COc1cc(OC)c(NC(=O)CC(c2cccs2)N2Cc3ccccc3C2=O)cc1Cl (stereo not drawn)	-	.	.	.	.	-
Cc1c(Cl)cccc1NS(=O)(=O)c1ccc2[nH]cc(C(=O)NC3CCCC3)c(=O)c2c1	-	.	.	.	.	-
Cc1ccc(C2C(C(=O)c3cc4ccccc4o3)=C(O)C(=O)N2c2cc(C)on2)cc1 (stereo not drawn)	79.4µM	?	-52.1	?	18.9µM	-
COc1ccccc1-c1noc(CSc2nnc(Cc3ccccc3)n2-c2ccc(C)c(C)c2)n1	-	.	.	.	.	-
CC(=O)N(C)c1ccc(N=Cc2cc3c(cc2[N+](=O)[O-])OCO3)cc1	-	-	-	-	-	.
SMILES	VDR inh	Rango release inh	PI5P4K alpha inh	Rango complex inh	PLK1 PBD inh	KAT2A inh
CCC(Sc1ncccc1C(=O)Oc1ccccc1Cl)C(=O)Nc1ccccc1OC (stereo not drawn)	-	.	.	.	.	-
Cc1cccc(NC2=Nc3ccccc3N3C2=Nc2c(c(C)nn2-c2ccccc2)C3c2ccc(O)c(O)c2)c1 (stereo not drawn)	-	?	-92	?	-	-
O=C1[C@H]2CCC=C[C@H]2[C@H](c2cccc(Br)c2)N1Cc1ccccc1	?	-	-53	-	21µM	-
O=C(CC1C(=O)N(c2ccccc2)C(=O)N1Cc1ccc(F)cc1)Nc1cccc(F)c1 (stereo not drawn)	-	.	.	.	.	-
CCOc1cc(/C=C2/C(=O)ON=C2C)ccc1OCc1ccccc1F	-	-	.	-	0.84µM	-
Cc1cc(Br)ccc1-n1[nH]c(C)c(C=Nc2cccc3nsnc23)c1=O	-	-	-	-	27µM	-
Cc1c(Cl)cnc(NC(=O)COC(=O)/C=C/c2ccco2)c1Cl	-	-	-56.3	?	-	?
O=C(O)c1ccc(N/N=C/c2cn(Cc3ccccc3F)c3ccccc23)cc1	-	-	-	?	30µM	?
CN(C)S(=O)(=O)c1ccc(NCC2COc3ccccc3O2)c([N+](=O)[O-])c1 (stereo not drawn)	?	-	-	-	30µM	-
CCOC(=O)c1c(-c2ccccc2)oc2ccc(NS(=O)(=O)c3cc(C)c(C)cc3C)cc12	-	.	.	.	.	-
CCN(CC)S(=O)(=O)c1ccc(NCC2COc3ccccc3O2)c([N+](=O)[O-])c1 (stereo not drawn)	-	-	-	-	-	-
COc1cccc(NC(=O)CCc2c(C)nc3c4cccnc4nn3c2C)c1	-	.	.	.	.	-
COc1ccc(OC)c2sc(Cl)nc12	-	-	-	-	18.9µM	-
COc1ccc(NC(=O)c2c(NC(=O)COc3ccccc3)sc3c2CCCCC3)cc1	-	.	.	.	.	-
Cc1sc(N/N=C/c2cc([N+](=O)[O-])ccc2O)nc1-c1ccccc1	?	-	?	-	15µM	-
CN(c1ccc(OCC(=O)OCC(=O)Nc2ccccc2)cc1)S(=O)(=O)c1cccs1	-	-	-	-	-	10µM
CC(=O)c1ccc(N2CCN(C(=O)c3nn(C)c4c3CS(=O)(=O)c3ccccc3-4)CC2)cc1	?	-	-	-	27µM	-
O=C(N/N=C/c1cccc(O)c1)N/N=C/c1cccc(O)c1	-	-	-53	-	-	?
CC(=O)Cn1cnc2c(sc3nc(C)cc(C)c32)c1=O	-	-	-	-	-	-
O=C(NC1CCCCC1)Sc1ccc(Cl)cc1	22.4µM	-	-	-	2.67µM	-
COC(=O)c1c(NC(C)=O)sc(C(=O)Nc2ccccc2F)c1C	-	-	?	-	23.8µM	-
O=C(O)COCCN1CCN([C@@H](c2ccccc2)c2ccc(Cl)cc2)CC1	-	.	.	.	.	-
CCCCn1c(=O)c2oc3ccccc3c2n(CC(=O)Nc2cccc(Cl)c2)c1=O	-	.	.	.	.	-
Cc1ccc(C(=O)c2oc3ccccc3c2NC(=O)COc2ccccc2C)cc1	-	.	.	.	.	-
CC(C(=O)Nc1ccc(O)cc1)c1cccc(C(=O)c2ccccc2)c1 (stereo not drawn)	-	-	-	-	12µM	-
Cc1ccc(NC(=O)CN2C(=O)S/C(=C\c3cc(C)n(-c4ccc(C(=O)O)cc4)c3C)C2=O)cc1	-	?	?	?	26.7µM	-
Cc1ccc(N/N=C(\C#N)C(N)=S)c(C)c1	50.1µM	-	-	-	18.9µM	?
C#CCOc1c(Br)cc(/C=C2/C(=O)ON=C2C)cc1OCC	?	-	-	-	4.2µM	-
COc1cc2c(cc1NC(=O)COc1cc(C)ccc1C)oc1ccccc12	-	.	.	.	.	-
